# Casp1 inh: caspase-1 (human) inhibition, allosteric or competitive | 75,000 tested, 0.03% active | Potency, µM (doses to about 57.5 µM), for the others: top-dose activity change, negative = inhibition, most hits filed as inhibitors | Caspase-1 enzyme, Ac-WEHD-AFC fluorogenic rate | AID 900;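 further: potency means the concentration at half of the fitted maximal effect; plate controls were vehicle for no effect and no substrate for full effect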
# 15-hLO-2 inh: blocks human 15-lipoxygenase 2 activity; O15296; purified 15hLO-2, xylenol orange hydroperoxide absorbance; Potency, µM (highest dose often 57.1 µM), for the others: top-dose activity change, negative = inhibition, most hits filed as inhibitors; 110,000 tested, 0.56% active; further: potency means the concentration at half of the fitted maximal effect; on the % scale 0 is the no-effect control and ±100 the full control effect; nearly all actives have a fitted effect of over 60% in size
# Target sequence (O15296 whole entry, looked up): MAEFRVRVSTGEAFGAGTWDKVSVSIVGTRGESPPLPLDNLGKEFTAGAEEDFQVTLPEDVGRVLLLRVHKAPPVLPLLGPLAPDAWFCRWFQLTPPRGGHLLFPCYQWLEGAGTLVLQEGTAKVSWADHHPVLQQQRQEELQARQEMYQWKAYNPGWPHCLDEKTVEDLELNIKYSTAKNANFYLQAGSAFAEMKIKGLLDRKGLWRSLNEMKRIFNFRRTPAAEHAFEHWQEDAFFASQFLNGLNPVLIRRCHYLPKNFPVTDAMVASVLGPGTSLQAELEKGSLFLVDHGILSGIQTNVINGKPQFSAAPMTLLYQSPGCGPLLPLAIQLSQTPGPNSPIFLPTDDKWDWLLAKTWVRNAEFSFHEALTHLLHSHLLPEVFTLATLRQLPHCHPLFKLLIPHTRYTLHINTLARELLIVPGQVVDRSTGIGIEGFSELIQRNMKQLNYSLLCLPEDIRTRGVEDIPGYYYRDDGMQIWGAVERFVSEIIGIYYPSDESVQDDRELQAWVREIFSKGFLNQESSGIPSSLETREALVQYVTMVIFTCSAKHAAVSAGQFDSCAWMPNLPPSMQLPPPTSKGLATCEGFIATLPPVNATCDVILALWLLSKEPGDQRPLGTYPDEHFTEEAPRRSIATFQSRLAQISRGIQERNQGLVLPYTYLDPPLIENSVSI
#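 Enzyme 50 nM, AA 45 uM, 25 mM Hepes pH 7.5 + 0.01% Triton X-100; cpd preinc 15 min RT, rxn 90 min RT; stop/detect with 200 uM XO + 300 uM Fe(II) in 50 mM H2SO4, 30 min; A573/A405.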
# HEK293 cAMP ctrl: counter-screen for TSHR agonists: cAMP increase in parental HEK293; parental HEK293 CNG cAMP sensor, membrane potential fluorescence; Potency, µM (doses to about 57.1 µM), inactives show at the highest dose activation, most hits filed as activators; 73,000 tested, 2.5% active; AID 938; further: potency means the concentration at half of the fitted maximal effect; % of control where 0% means no effect; nearly all actives have a fitted effect of over 55% in size
#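 Parental HEK 293 cells stably expressing a cAMP-gated CNG channel were loaded with membrane potential dye containing 100 uM RO 20-1724 for 60 min. Compound added for 30 min; depolarization read as fluorescence intensity at 590 nm.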
# Caspase-7 inhib: allosteric or competitive inhibitors of human caspase-7; recombinant caspase-7, Ac-DEVD-AFC fluorescence rate; 75,000 tested, 0.02% active; P55210; Potency, µM (top dose mostly 57.5 µM), without a hit: at the top dose activity change, negative = inhibition, usual class: inhibitors; active means well fitted inhibition curve with a large enough effect in the main read-out, with a control signal flat, not every such curve was filed as active; inconclusive means small, poorly fitted or top-dose-only effect, or a change in a side signal; further: potency means the concentration at half of the fitted maximal effect; % of control where 0% means no effect
# TSHR agonist: TSH receptor (human) agonism; AID 926; HEK293-CNG-TSHR cells (CNG channel as cAMP sensor), membrane potential dye, cAMP; 73,000 tested, 0.48% active; P16473; Potency, µM (titrated, usually from 57.1 µM), without a hit: at the top dose activation, actives largely listed as activators; active means well fitted activation curve with a large enough effect in the main read-out, with a control signal flat, not every such curve was filed as active; inconclusive means small, poorly fitted or top-dose-only effect, or a change in a side signal; inactive means no such curve, though single readings can be large or run the other way; % of control where 0% means no effect;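 further: the control signal comes from parental cells without the receptor; potency means the concentration at half of the fitted maximal effect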
#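 HEK 293 cells stably expressing TSHR and a cAMP-gated CNG channel; parental CNG-only cells as counterscreen. Cells preloaded 60 min with membrane potential dye plus 100 uM RO 20-1724, then compound 30 min; fluorescence read at 590 nm.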
# ALOX15 inhib: inhibitors of human 15-lipoxygenase (ALOX15); P16050; purified 15hLO-1, xylenol orange hydroperoxide absorbance; AID 887; Potency, µM (highest dose often 57.1 µM), for the others: at the highest dose activity change, negative = inhibition, most hits filed as inhibitors; 74,000 tested, 1.4% active; further: potency means the concentration at half of the fitted maximal effect; on the % scale 0 is the no-effect control and ±100 the full control effect; nearly all actives have a fitted effect of over 55% in size
#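 Compounds were preincubated 15 min at room temperature with 40 nM purified human enzyme (25 mM Hepes pH 7.5, 0.01% Triton X-100); 50 uM arachidonic acid reacted 6 min. Fe-xylenol orange detection, 30 min, absorbance ratio 573/405 nm.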
# parental cAMP: TSHR-independent cAMP elevation, counter-screen; shares compounds with TSHR agonist; parental HEK293 CNG biosensor, cAMP membrane potential fluorescence; activity change, negative = inhibition, % at 32.9 µM; 150 tested, under 10 active; AID 953
# An asterisk follows results filed as active; u = inconclusive; x = no result shown; [ ] = remark or other dose. Shown are actives, neighbours in structure and some others; about 3% of the full set was active somewhere. Unless noted, the call rests on the fitted dose curve; in most records, active means well fitted curve in the direction sought with a large enough effect; inconclusive means small, poorly fitted or top-dose-only effect, or another doubt; inactive means no such curve, though single readings can be large; an effect the other way counts as inactive or inconclusive.
SMILES,Casp1 inh,15-hLO-2 inh,HEK293 cAMP ctrl,Caspase-7 inhib,TSHR agonist,ALOX15 inhib,parental cAMP
COC(=O)NC(CC(C)=O)c1cccc(C(F)(F)F)c1 (stereo not drawn),1%[11.5 µM],x,0%[11.4 µM],1%[11.5 µM],3%[11.4 µM],4%[11.4 µM],x
CCS(=O)(=O)N1CCN(C(C)CCc2ccccc2)CC1 (stereo not drawn),0%,x,9%[11.4 µM],1%,x,1%[11.4 µM],-3
CCOC(=O)N1CCC(NC(=O)c2ccc(CNS(=O)(=O)c3ccc(F)cc3)cc2)CC1,-2%,0%,9%,-1%,25µM*,-6%,8
Cc1ccc2nc(N3CCN(C)CC3)c(C#N)cc2c1,-19%,28%,u,-16%,u,-11%,x
COC(=O)c1cc(NC2c3ccccc3C(=O)N2c2cccnc2)cc(C(=O)OC)c1 (stereo not drawn),3%,x,15%,-3%,16µM*,3%,18
NC(=O)c1nsc(C(=O)N(CC(=O)NCc2ccc3c(c2)OCO3)C2CCCCC2)c1N,-5%,0%,18%,-1%,2µM*,-1%,9
CC(C)c1nnc(NC(=O)CCC(=O)NCc2ccc3c(c2)OCO3)s1,-2%,3%[2.29 µM],-6%,-1%,3%,8%,15[25.6 µM]
N#CC1=C(C2CC2)CC(c2ccccc2)C(C#N)=C1N (stereo not drawn),-13%,-3%,15%,-21%,x,u,x
CN(C)c1ccc(C(=C2C=CC(=[N+](C)C)C=C2)c2ccc(N(C)C)cc2)cc1,-1%,u,-40%,-15%,u,-3%,x
CC1(C)CC(=O)C2=C(C1)OC(N)=C(C#N)C2CCc1ccccc1 (stereo not drawn),-2%,x,28%,-1%,20µM*,-22%,14
Cc1occc1-c1nnc(SCC(=O)NCc2ccco2)n1CC(C)C,-3%,-7%,12%,-5%,20µM*,-12%,-10
CC(C)(C)OC(=O)N1CCN(c2ccc(CNC(=O)c3ccc(Cl)cc3)cc2)CC1,x,-2%,x,x,x,x,x
COc1ccccc1CNc1ccnc(-c2ccc(N(C)C)cc2)n1,-12%,39%,5%,-19%,25%,-11%,x
Cc1ccc(S(=O)(=O)N2CCC(C(=O)NCCCN3CCCCCC3)CC2)cc1,-3%,34%,-1%,-1%,4µM*,-26%,-4
CC1(C)OCC([C@H](O)C2=CCCCC2=O)CO1,-4%[11.5 µM],x,10%[11.4 µM],0%[11.5 µM],18%[11.4 µM],6%[11.4 µM],x
Cc1noc(/C=C/c2ccco2)c1S(=O)(=O)N1CCC(C(=O)NCc2ccco2)CC1,-6%,-16%,12%,-10%,32µM*,-25%,18
Oc1ccccc1Cn1c(-c2ccccc2O)nc2ccccc21,-3%,22%,-13%,-3%,10µM*,u,-15
Cn1c(=O)[nH]c(=O)c2c1nc(N1CCCCCC1)n2CCCSc1nc2ccccc2o1,-3%,-24%,-3%,-5%,4%,-28%,13[25.6 µM]
COC(=O)CNC(=O)C12CC3(C)CC(C)(CC(C)(C3)C1)C2,-1%,-1%,5%,-7%,13µM*,0%,8
COc1ccc(CNc2nc(SC)n[nH]2)cc1OC,0%,1%,7%,2%,4%,-2%,4[25.6 µM]
CCN(CC)S(=O)(=O)c1ccc(Cl)c(C(=O)NC2CCCC2)c1,-1%,3%,51%,-2%,x,5%,u
N#Cc1ccc(CN2CCCC3(CCN(C(=O)c4cnccn4)CC3)C2)cc1,-1%,-3%,29%,-1%,18%,5%,x
O=C(CSc1nc2scc(-c3ccco3)c2c(=O)n1-c1ccccc1)N1CCOCC1,-7%,-10%,23%,-27%,16µM*,1.6µM*,7

# Assay outcomes (PubChem)
